Measured values as given in PubChem BioAssay (NCATS).
Results filed as inconclusive are left out. A call without a number means that no potency is given here. A number with no mark means an inactive call. The source made the active and inactive calls. Calls come from the whole dose curve; as a rule, active = well fitted inhibition curve with a large enough effect; inconclusive = small, poorly fitted or top-dose-only effect; inactive = no such curve, though single readings can be large or run the other way.

Tests used:
[1] = system: Zika virus NS2B-NS3 protease (unlinked complex); experiment: Primary screen GU Rhodamine qHTS for Zika virus inhibitors: Unlinked NS2B-NS3 protease assay (AID 1347159); conditions: Recombinant ZIKV NS2B-NS3 protease, Rhodamine110 substrate fluorescence; series mostly up to 107 µM; note: nearly all actives have a fitted effect of over 60% in size
Procedure, shortened: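 In dose–response format, inhibition of unlinked protease (25 nM) was measured with 1.5 microM bis-peptide Rhodamine110 substrate. Aprotinin served as the intraplate control.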

[2] = system: Zika virus NS2B-NS3 protease (linked construct); experiment: Primary screen NINDS Rhodamine qHTS for Zika virus inhibitors (AID 1347160); conditions: purified NS2B-NS3 protease, Rhodamine110 substrate fluorescence; series mostly up to 57.1 µM; note: nearly all actives have a fitted effect of over 55% in size
Procedure, shortened: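 Each compound, titrated, sat 15 min with 25 nM linked protease before 1.5 microM Rhodamine110 substrate went in. Fluorescence gain over the next 15 min, in pH 8.0 Tris with Tween 20, gave Hill-fitted curves.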
Potency is the fitted concentration of half-maximal effect.

SMILES	Potency [1]	Potency [2]	activity change, negative = inhibition [1]	outcome [2]
CN1C(=O)c2ccccc2-n2c(nc3ccccc3c2=O)[C@@]12O[C@H]2c1ccccc1	inactive	inactive		
CCCOc1ccn2c(C(C)=O)cc(-c3ccccc3S(C)(=O)=O)c2c1	inactive	inactive		
COC(=O)C1=C[C@@H](O)[C@@H](O)[C@H](O[C@@H]2O[C@H](COC(=O)/C=C/c3ccccc3)[C@@H](O)[C@H](O)[C@H]2O)C1	inactive	inactive		
C=C1CCC[C@]2(C)C[C@]3(O)OC(=O)C(C)=C3C[C@@H]12	inactive	inactive		
COc1ccc([C@H]2Cc3cccc(O)c3C(=O)O2)cc1	inactive	inactive		
CC(=O)OCCC(C)CCC1C(C)(O)CCC2C(C)(C)CCCC21C (centres undefined)	8.91 µM (active)	11.2 µM (active)		
CCC(=O)NS(=O)(=O)c1ccc(-c2c(-c3ccccc3)noc2C)cc1	inactive	inactive		
COc1ccc(/C=C/C(=O)O[C@@H]2[C@@H](O)[C@H](C)O[C@@H](OC3C4C=COC(O[C@@H]5O[C@H](CO)[C@@H](O)[C@H](O)[C@H]5O)C4C4(CO)OC34)[C@@H]2O)cc1OC (some centres undefined)	inactive	inactive		
COC(=O)[C@]12C(=O)C(C)=C(O)[C@@]1(C)C(C)=CC1[C@@]34CC[C@@H](OC(C)=O)C(C)(C)C3[C@H](C[C@]12C)OC4=O (some centres undefined)	inactive	inactive		
C=CC(C)(C)C12CC3C(=O)NC(Cc4cnc[nH]4)C(=O)N3C1Nc1ccccc12 (centres undefined)	inactive	inactive		
CCc1nc(C(N)=O)c(Nc2ccc(N3CCC(N4CCN(C)CC4)CC3)c(OC)c2)nc1NC1CCOCC1	inactive	inactive		
CC1C(=O)CC2C3C(O)CC(C(=O)O)C12CC3(C)C (centres undefined)	inactive	inactive		
COc1cc(/C=C/c2cc(O)cc(O[C@@H]3O[C@H](CO)[C@@H](O)[C@H](O)[C@H]3O)c2)ccc1O	inactive	inactive		
COc1cc(C2OCC3C(c4ccc(OC5OC(CO)C(O)C(O)C5O)c(OC)c4)OCC23)ccc1O (centres undefined)	inactive	inactive		
C[C@@H]1O[C@@H](O[C@@H]2[C@@H](O)[C@H](O[C@@H]3[C@@H](O)[C@@H](O)[C@H](O[C@H]4[C@H](OC(=O)[C@]56CCC(C)(C)C[C@H]5C5=CCC7[C@@]8(C)C[C@H](O)[C@H](O[C@@H]9O[C@H](C(=O)O)[C@@H](O)[C@H](O)[C@H]9O)[C@@](C)(CO)C8[C@H](O)C[C@@]7(C)[C@]5(C)CC6)OC[C@H](O)[C@@H]4O)O[C@H]3C)OC[C@H]2O)[C@H](O)[C@H](O)[C@H]1O (some centres undefined)			20.7% [at 19.1 µM]	inactive [at 10.7 µM]
C=C1C[C@]23C[C@H]1CC[C@H]2[C@@]12C=C[C@H](O)[C@@](C)(C(=O)O1)[C@H]2[C@@H]3C(=O)O	inactive	inactive		
COc1cc(C/C(=C/NC(C)=O)N(CC(=O)Cc2ccccc2)C(C)=O)cc2c1OCO2	inactive	inactive		
CC1=C(C)C(=O)OC(C(C)(O)C2CCC3C4CC=C5CC(OC6OC(COC7OC(CO)C(O)C(O)C7O)C(O)C(O)C6O)CC(O)C5(C)C4CCC32C)C1 (centres undefined)	inactive	inactive		
CC1=CC2(O)/C=C/C(C)(O)CC(O)/C=C/C(=O)OC23C(=O)NC(CC(C)C)C3C1C (centres undefined)	inactive	inactive		
CCOC(=O)c1c(C)nn(-c2cccc([N+](=O)[O-])c2)c1C	inactive	inactive		
CC1=C(C)C(=O)OC(C(C)C2C(O)CC3C4C5OC5C5(O)CC(OC6OC(CO)C(O)C(O)C6O)CC(O)C5(C)C4CCC32C)C1 (centres undefined)	inactive	inactive		
C=CC1(C)C=C2C(=O)CC3C(C)(C)CCCC3(C(=O)O)C2(O)CC1 (centres undefined)	inactive	inactive		
C[C@@H](Nc1cc(NS(=O)(=O)N2CCC2)nc(SCc2cccc(F)c2F)n1)[C@@H](O)CO	inactive	inactive		
C[C@]12CC[C@@H]3c4ccc(O[C@@H]5O[C@H](C(=O)O)[C@@H](O)[C@H](O)[C@H]5O)cc4CC[C@H]3[C@@H]1CCC2=O	inactive	inactive		
O=C1NCc2nc3ccccc3c(=O)n2C1Cc1c[nH]c2ccccc12 (centres undefined)	inactive	inactive		
COc1cc2c(cc1O)C1(OC)Cc3ccc4c(c3C1N(C)CC2)OCO4 (centres undefined)	inactive	inactive		
CC(=O)O[C@H]1[C@H](C)[C@@H](O)[C@H]2[C@@H]1C=C(C(=O)O)[C@H]1C[C@@H]3[C@H]([C@H]21)[C@H]1C(=O)O[C@@H]2CC[C@@]3(C)O[C@]1(O)[C@@H]2C	inactive	inactive		
